Bioassay records as filed in PubChem.
NS1 inh – influenza NS1 inhibition. AID 2326. Potency, µM (highest dose often 46.1 µM), without a hit: top-dose activity, positive = more growth. 0.4% of 270,000 active; calls by dose curve; also: actives are rising curves; nearly all actives have a fitted effect of over 50% in size
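In this qHTS, NS1 from influenza A is expressed in budding yeast, where it slows growth. Cells are switched from glucose to 2% galactose medium (pH 6.0, -URA), treated with compound, and growth recovery is read at OD600.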
SARS PLP yeast – blocks SARS-CoV papain-like protease in a yeast assay; S. cerevisiae expressing SARS-CoV PLpro, growth rescue; Potency, µM (top dose mostly 32.9 µM), without a hit: top-dose activity, positive = growth rescue, usual class: activators; 0.19% of 330,000 active; AID 485353; calls by dose curve; also: 0% is about no effect; nearly all actives have a fitted effect of over 55% in size
Sm TGR block – inhibitors of Schistosoma mansoni thioredoxin glutathione reductase; purified TGR, DTNB reduction, TNB absorbance 405 nm; Q962Y6; 3% of 360,000 active; Potency, µM (highest dose often 114 µM), for inactives: at the highest dose activity change, negative = inhibition, actives largely listed as inhibitors; also: % is scaled to controls: 0 for no effect and ±100 for the full control effect; nearly all actives have a fitted effect of over 60% in size
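TGR 20 nM + NADPH 100 uM (dispensed conc.), cpd preinc 15 min RT; start with NADPH (500 uM addition) then DTNB (15 mM addition). Kinetic TNB absorbance, 405 nm filter. Four-parameter Hill fit across titration.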
TbPYK inhibitor – T. brucei pyruvate kinase inhibition | TbPYK enzyme, Kinase-Glo Plus ATP luminescence, 45 min | Q57TT1 | 0.12% of 410,000 active | Potency, µM (highest dose often 76.8 µM), inactives show at the highest dose activity, negative = inhibition, most hits filed as inhibitors; also: % is scaled to controls: 0 for no effect and ±100 for the full control effect; nearly all actives have a fitted effect of over 50% in size
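ADP (130 uM final) triggers the TbPYK reaction after compound addition; incubation is 45 min at room temperature. Kinase-Glo Plus is then added and luminescence imaged. Normalized data are fitted to concentration-effect curves.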
RE007 growth inh – less growth of the S. pombe RE007 Vpr strain. S. pombe RE007 Vpr strain, BacTiter-Glo ATP luminescence, 24 h. Potency, µM (highest dose often 92.2 µM), for inactives: at the top dose activity change, negative = less growth, hits mostly inhibitors. AID 651644. 0.21% of 360,000 active; active = well fitted falling curve with a large enough effect; inconclusive = small, poorly fitted or top-dose-only effect; inactive = no such curve, though single readings can be large or run the other way; also: % is scaled to controls: 0 for no effect and ±100 for the full control effect; nearly all actives have a fitted effect of over 50% in size
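Fission yeast RE007 carrying one integrated HIV-1 vpr copy, seeded at OD 0.01 in PMG+AL medium with 23 nL pinned compound. Grown 24 h at 30 degrees; viability read by BacTiter-Glo luminescence after 5 min.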
LmPK inhibitor – LmPK (Leishmania mexicana) enzyme inhibition. Q27686. purified LmPK, Kinase-Glo ATP luminescence, 1 h. Potency, µM (highest dose often 57.5 µM), for the others: at the highest dose activity change, negative = inhibition, actives largely listed as inhibitors. 0.37% of 290,000 active; also: % is scaled to controls: 0 for no effect and ±100 for the full control effect
Target sequence (Q27686 whole entry, looked up): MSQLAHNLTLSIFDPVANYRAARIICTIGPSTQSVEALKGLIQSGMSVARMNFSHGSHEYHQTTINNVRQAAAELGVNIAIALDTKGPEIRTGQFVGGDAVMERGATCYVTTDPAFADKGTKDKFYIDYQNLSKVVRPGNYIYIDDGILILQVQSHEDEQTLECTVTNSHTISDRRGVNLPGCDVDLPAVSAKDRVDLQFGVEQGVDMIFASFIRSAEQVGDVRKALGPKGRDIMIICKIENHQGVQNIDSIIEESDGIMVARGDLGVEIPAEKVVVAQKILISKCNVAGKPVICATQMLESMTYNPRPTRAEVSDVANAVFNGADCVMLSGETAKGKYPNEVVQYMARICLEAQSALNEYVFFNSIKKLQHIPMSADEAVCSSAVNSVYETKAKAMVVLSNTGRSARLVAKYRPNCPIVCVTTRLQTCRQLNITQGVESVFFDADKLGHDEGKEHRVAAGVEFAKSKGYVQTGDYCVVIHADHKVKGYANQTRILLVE
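Pyruvate kinase activity monitored as ATP production (luciferase luminescence). Conditions: 0.1 nM enzyme, 0.5 mM PEP, 0.1 mM ADP, 1 h, RT; normalized against uninhibited and no-enzyme wells.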
The depositor's hits bear a star; ? = inconclusive; · = no result given; [ ] = dose if it differs, or a comment. Sampled rows, rich in hits. Any-hit rate of the full collection: about 3.3%. Unless noted, calls follow the shape of the dose curve; as a rule, active = well fitted curve in the direction sought with a large enough effect; inconclusive = small, poorly fitted or top-dose-only effect, or another doubt; inactive = no such curve, though single readings can be large; an effect the other way counts as inactive or inconclusive. Potency is read from the fitted curve at half-maximal effect.

SMILES | NS1 inh | SARS PLP yeast | Sm TGR block | TbPYK inhibitor | RE007 growth inh | LmPK inhibitor
Cc1[nH]c2ccccc2c1C(c1ccccn1)c1c(C)[nH]c2ccccc12 | -9% | -4% | 5.6µM* | 3% | 5% | 1%
CCC(OC(=O)CC1Sc2ccccc2NC1=O)C(=O)NCC1CCCO1 (stereo unspecified) | 1% | 0% | 25µM* | -13% | 12% | -1%
CCOc1ccccc1CNC(=O)CSc1n[nH]c(-c2ccccc2)n1 | · | · | 6% | -4% | · | ·
Cc1ccc2c(c1)c1nnc(SCC(=O)N3CCCc4ccccc43)nc1n2CC(=O)O | -5% | -3% | -2% | 2% | 6% | 4.5µM*
O=C1CCC(=O)N1CCC(c1ccc(F)cc1)c1ccco1 (stereo unspecified) | 2% | 0% | 45µM* | -5% | -4% | 5%
CCOc1ccc(N2C(=O)CC(N3CCc4ccccc43)C2=O)cc1 (stereo unspecified) | -2% | -1% | -2% | -21% | 5% | 1%
Oc1ccc(/C=N/N2CCN(C3c4ccccc4-c4ccccc43)CC2)cc1O | ? | 1% | 10µM* | -13% | -4% | 2%
c1ccc(N2CCN(c3nc4cc5c(cc4s3)OCO5)CC2)cc1 | 8% | -1% | 1% | -8% | 7% | 2%
CCCC(=O)NC1CC(=O)N(c2ccc3c(c2)OCCO3)C1 (stereo unspecified) | · | · | 8% | -1% | · | ·
c1ccc(-c2cnc(CSc3nnc4ccccn34)o2)cc1 | 10% | 0% | 10µM* | -21% | -10% | -11%
O=S(=O)(c1ccc(Cl)cc1)c1nc(-c2ccco2)oc1N1CCOCC1 | -1% | -1% | -28% | -3% | 10% | 6%
COc1ccc(C(=O)COC(=O)c2cccs2)cc1 | · | 1% | · | ? | ? | ·
CN(C(=O)Cn1nc(Cc2cccnc2)c2ccccc2c1=O)c1cccc(C(F)(F)F)c1 | · | · | 8% | 2% | · | ·
CC1(C)CC(=O)C(N=Nc2cccc(F)c2C#N)=C(O)C1 | -51% | 2% | 14µM* | 0% | -1% | 2%
Cc1cccc(Nc2ncnc3c2cnn3C)c1C | · | · | 0% | 4% | · | ·
CC(=O)c1ccc(NC(=O)CSc2nnc(-c3ccco3)c(-c3ccco3)n2)cc1 | -4% | 1% | 2.8µM* | ? | 4% | 7%
Cc1ccc2c(c1)c1c(c(=O)n(-c3cccc(Cl)c3)c(=O)n1CC(=O)Nc1c(C)cccc1C)n2C | · | · | -6% | -1% | · | ·
O=c1oc2c(CN3CCOCC3)c(O)ccc2c2c1CCCC2 | -6% | 0% | 79µM* | 0% | -10% | 1%
CCOC(=O)c1ccc(NC(=O)C2=C(C)C(=O)OC23CCN(C(C)C)CC3)cc1 | · | · | 0% | -3% | · | ·
S=c1[nH]nc(-c2cc(-c3ccco3)[nH]n2)n1-c1ccccc1Cl | 14% | -10% | 40µM* | ? | 16% | 21%
CN(C)C(=O)Oc1ccc(OC(=O)c2ccccc2)cc1 | 1% | -2% | 2% | ? | -20% | 13µM*
CN(C(=O)NC(=O)C1=C(N2CCOCC2)/C(=C/c2ccccc2)CC1)S(C)(=O)=O | -30% | 2% | 16µM* | -15% | -3% | 1%
COc1ccc(CNC(=O)CS(=O)Cc2nc(-c3ccc(OC)c(OC)c3)oc2C)cc1 (stereo unspecified) | 14% | 5% | 25µM* | -3% | 0% | -1%
COc1cc(/C=C/C(=O)OCC(=O)NCc2ccco2)ccc1O | · | 6% | 28µM* | 4% | 24% | ·
CCCN1C(C(=O)c2ccccc2)=C(OC(=O)COc2ccc(C)cc2)c2ccccc2S1(=O)=O | · | · | 10µM* | 1% | · | ·
SMILES | NS1 inh | SARS PLP yeast | Sm TGR block | TbPYK inhibitor | RE007 growth inh | LmPK inhibitor
O=c1c(C(c2ccc(O)cc2)c2c(O)nc3n(c2=O)CCS3)c(O)nc2n1CCS2 | 0% | 1% | 10µM* | ? | -1% | 12%
Cc1ccc(S(=O)(=O)c2nc(Cc3ccccc3)oc2N2CCOCC2)cc1 | · | 8% | 0.79µM* | 5% | -2% | ·
COc1ccc(N=c2ssnc2Cl)cc1 | -26% | -84% | 56µM* | -18% | ? | -8%
CCCOc1ccc(C2C(=O)N(C3CCCCCC3)CC(=O)N2Cc2ccc(OC)cc2)cc1OC (stereo unspecified) | · | · | -1% | -4% | · | ·
OCCCc1nc2n(n1)C(c1cccc(Cl)c1)C=C(c1ccccc1)N2 (stereo unspecified) | · | · | -14% | 1% | · | ·
O=C1C(Cl)=C(NCCc2ccccc2)C(=O)c2ccccc21 | · | · | · | ? | 6.3µM* | ·
CCOc1ccccc1CNC(=O)c1cc2cc(S(=O)(=O)N3CCCCC3)ccc2n1C | · | · | -1% | 1% | · | ·
CCOC(=O)c1[nH]c(C)c(CCC(=O)Nc2ccccc2OCC)c1C | · | · | -3% | -8% | · | ·
O=C1c2cccc([N+](=O)[O-])c2C(=O)N1c1ncn[nH]1 | 7% | · | · | · | · | ·
O=C(Nc1sc2c(c1C(=O)NCc1ccco1)CCCC2)c1cc(=O)c2ccccc2o1 | · | · | -20% | 3% | · | ·
CCCC1=C/C(=C/c2ccc(-c3ccccc3OC)o2)C(=O)O1 | -4% | -42% | 22µM* | -14% | · | 0%
CC(C)CCN(Cc1ccco1)S(=O)(=O)c1ccc(-c2ccc(=O)[nH]n2)s1 | -3% | -7% | -24% | 1% | 3% | -4%
Cn1c(-[n+]2c(-c3ccccc3)cc(-c3ccccc3)cc2-c2ccccc2)nc2cc([N+](=O)[O-])ccc21 | -11% | -39% | 45µM* | -8% | 0% | -1%
CCCOc1ccc(/C=N/NC(=S)Nc2ccccc2[N+](=O)[O-])c(O)c1 | 21% | 10µM* | -2% | 1% | 5% | 4%
COc1ccc(CNC(=O)c2cc(-c3cccs3)nc3ccccc23)c(OC)c1 | · | · | 0% | 3% | · | ·
CCOc1ccccc1Nc1nc(-c2ccc(C)cc2)c(CC(=O)O)s1 | · | · | 40µM* | -8% | · | ·
O=C(O)c1cc(NCc2ccc3c(c2)OCO3)ccc1N1CCOCC1 | -10% | -5% | 7% | · | 23%[3.69 µM] | -4%
COc1ccc(Nc2nnc(-c3ccc(C)c(S(N)(=O)=O)c3)c3ccccc23)cc1 | · | · | -8% | -6% | · | ·
Cc1ccc(CS(=O)(=O)Cc2ccc(C(=O)N3CCC4(CC3)OCCO4)o2)cc1 | -4% | 1% | 45µM* | 0% | 17% | -5%
O=c1c(NCCc2ccc(Cl)cc2)nccn1-c1ccccc1 | · | · | -9% | -4% | · | ·
Cc1cc2n(n1)SC(Nc1cc(Cl)ccc1Cl)N2 (stereo unspecified) | 1% | -10% | 16µM* | -9% | 0% | 6%
CC(C)Oc1cc(O)c2c(c1)OCC=C2CCC(=O)O | -11% | · | · | · | · | ·
Cc1nn(CCCC(=O)NCCc2ccc(Cl)cc2)c(=O)c2c1sc1ccccc12 | · | · | -15% | 2% | · | ·
